CtBP-E1A blk: qHTS Assay for Inhibitors of the CtBP/E1A Interaction; AlphaScreen GST-E1A/His-CtBP binding, 1536-well; active compounds read low; activity change, % (no concentration beside the values); 340,000 tested, 0.49% active; AID 651724, 2012; in the data active means activity change below about -65%; inconclusive means mostly about -30% to -63%
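Protein mix (5X: 125 nM each GST-E1A, His-CtBP) was incubated with pinned compound 2 h at 37 deg C in dark, in 50 mM Tris pH 8.0 buffer with 300 mM NaCl. Glutathione donor and nickel acceptor beads followed; AlphaScreen signal read after 1 h.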
G9a inh: qHTS Assay for Inhibitors of Histone Lysine Methyltransferase G9a; AID 504332, 2011; G9a H3K9 monomethylation, AlphaScreen, 2 h; Histone-lysine N-methyltransferase EHMT2 (Homo sapiens), Q96KQ7; Potency, µM (doses to about 102 µM), actives largely listed as inhibitors; 350,000 tested, 8.8% active; further: nearly all actives have a fitted effect of over 75% in size
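Signal arises when biotinylated H3K9 peptide, once monomethylated, bridges streptavidin donor and antibody-captured acceptor beads. Enzyme at 20 nM was preincubated 15 min with test compounds; peptide 500 nM and SAM 20 uM then reacted for 2 h.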
BAZ2B inh: qHTS Assay for Inhibitors of BAZ2B; AID 504333, 2011; 360,000 tested, 4.4% active; AlphaScreen BAZ2B-H3K14Ac peptide displacement; Potency, µM (series often up to 114 µM), actives largely listed as inhibitors; Bromodomain adjacent to zinc finger domain protein 2B (Homo sapiens), Q9UIF8; further: nearly all actives have a fitted effect of over 60% in size
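AlphaScreen displacement of biotin-H3(5-23)K14Ac peptide (50 nM final) from BAZ2B (50 nM final) in PBS pH 7.4, 0.01% Tween-20; complex preformed 30 min RT, then compounds (top 110 uM) 30 min RT, beads 20 min dark.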
JMJD2A Tudor: qHTS Assay for Inhibitors of JMJD2A-Tudor Domain; AlphaScreen JMJD2A-Tudor / H3K4me3 peptide binding; Lysine-specific demethylase 4A (Homo sapiens), O75164; Potency, µM (doses to about 114 µM), most hits filed as inhibitors; 390,000 tested, 4.4% active; further: nearly all actives have a fitted effect of over 50% in size
HP1b chromo inh: HTS for Inhibitors of HP1-beta Chromodomain Interactions with Methylated Histone Tails; 390,000 tested, 0.56% active; Potency, µM (top dose mostly 114 µM), hits mostly inhibitors; Chromobox protein homolog 1 (Homo sapiens), P83916; AID 540317, 2011; AlphaScreen HP1-beta / biotin-H3K9me3 peptide binding; further: nearly all actives have a fitted effect of over 70% in size
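AlphaScreen: HP1-beta (50 nM) preformed 30 min with biotin-H3(1-18)K9me3 peptide (50 nM) in PBS pH 7.4, 0.01% Tween-20. Compound added for 30 min at RT, then streptavidin donor/nickel chelate acceptor beads (10 ug/mL) for 30 min.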
Six1-Eya2 blk: qHTS Assay for Inhibitors of the Six1/Eya2 Interaction; AlphaScreen GST-Six1/His-Eya2 binding, biochemical; active compounds read low; activity change, % (concentration not given with the values); Homeobox protein SIX1 (Homo sapiens) + Protein phosphatase EYA2 (Homo sapiens), …; 360,000 tested, 0.56% active; AID 651725, 2012; in the data active means activity change below about -65%; inconclusive means mostly about -30% to -63%
Target sequence (O00167 whole entry, looked up): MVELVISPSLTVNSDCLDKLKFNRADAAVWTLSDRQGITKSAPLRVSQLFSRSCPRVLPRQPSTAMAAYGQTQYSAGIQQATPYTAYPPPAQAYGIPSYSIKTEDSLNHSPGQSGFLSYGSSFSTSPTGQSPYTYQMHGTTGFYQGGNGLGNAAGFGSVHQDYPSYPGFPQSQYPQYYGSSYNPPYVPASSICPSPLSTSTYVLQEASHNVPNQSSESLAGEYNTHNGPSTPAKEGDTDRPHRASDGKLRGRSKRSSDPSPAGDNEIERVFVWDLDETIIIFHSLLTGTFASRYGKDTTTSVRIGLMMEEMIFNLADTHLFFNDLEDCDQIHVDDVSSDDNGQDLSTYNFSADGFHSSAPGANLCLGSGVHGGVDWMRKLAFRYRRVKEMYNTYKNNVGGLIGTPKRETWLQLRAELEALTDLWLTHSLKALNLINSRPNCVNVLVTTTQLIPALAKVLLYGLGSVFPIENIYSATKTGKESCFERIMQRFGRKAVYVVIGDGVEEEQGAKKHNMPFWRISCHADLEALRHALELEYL
Target sequence (Q15475 whole entry, looked up): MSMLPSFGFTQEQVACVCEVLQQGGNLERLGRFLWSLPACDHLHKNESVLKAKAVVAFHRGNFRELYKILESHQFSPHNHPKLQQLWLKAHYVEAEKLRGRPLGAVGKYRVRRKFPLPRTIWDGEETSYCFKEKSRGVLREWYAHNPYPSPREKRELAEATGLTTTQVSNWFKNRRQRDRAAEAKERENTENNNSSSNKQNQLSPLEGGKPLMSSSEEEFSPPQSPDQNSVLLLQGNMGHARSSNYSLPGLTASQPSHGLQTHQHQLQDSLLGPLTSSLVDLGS
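AlphaScreen luminescence read after one hour at 37 °C in darkness. Pin-transferred compounds met GST-Six1 and His-Eya2 protein (5X stock 250 nM/500 nM) plus glutathione donor and Ni-chelate acceptor beads (5X, 50 ug/mL).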
Large screens that a line does not name were inactive; ! = a repeat was not active. Compounds with a hit are over-represented: about 10% of the library has one in this group of screens. Unless noted, the call rests on the fitted dose curve; in most records, active means well fitted inhibition curve with a large enough effect; inconclusive means small, poorly fitted or top-dose-only effect; inactive means no such curve, though single readings can be large or run the other way.

Nc1ccc2c(c1)Cc1ccccc1-2	G9a inh inconclusive, BAZ2B inh 50µM, JMJD2A Tudor inconclusive, HP1b chromo inh inconclusive
CCCCCCC(=O)O[C@H]1CC[C@H]2[C@@H]3CCC4CC(=O)C=C(C)[C@]4(C)[C@H]3CC[C@]12C (stereo partly drawn)	none (no result: CtBP-E1A blk, BAZ2B inh, JMJD2A Tudor, HP1b chromo inh, Six1-Eya2 blk)
NC(Cc1ccccc1)c1csc(Nc2ccccn2)n1 (stereo not drawn)	CtBP-E1A blk -90, Six1-Eya2 blk -86 (no result: G9a inh, BAZ2B inh, JMJD2A Tudor, HP1b chromo inh)
N/C(=N\N=C\c1ccc(O)cc1O)N[N+](=O)[O-]	CtBP-E1A blk -83, Six1-Eya2 blk -74
COc1ccc(N2C(=O)/C(=C/c3ccc(N(C)C)o3)C(=O)NC2=S)cc1	G9a inh 45µM, BAZ2B inh inconclusive
COc1cccc(N2C(=O)/C(=C/c3ccc(C)o3)C(=O)NC2=S)c1	G9a inh 4.5µM, BAZ2B inh 50µM, JMJD2A Tudor 22µM, HP1b chromo inh inconclusive (no result: CtBP-E1A blk)
COc1ccccc1/C=N/N=C(/N)N[N+](=O)[O-]	none
NS(=O)(=O)c1cc(C(=O)OCC(=O)Nc2ccc3[nH]c(=O)[nH]c3c2)ccc1Cl	G9a inh 1.41µM
O=[N+]([O-])c1ccc2c(c1)Cc1cc(O)ccc1-2	none (no result: G9a inh, BAZ2B inh)
O=C(c1ccc(CNS(=O)(=O)c2ccccc2)cc1)N1CCC2(CC1)OCCO2	G9a inh 35µM, BAZ2B inh inconclusive, JMJD2A Tudor inconclusive
COc1ccc(/C=C2/C(=O)NC(=S)N(C3CC3)C2=O)cc1CN1C(=O)c2ccccc2C1=O	G9a inh 3.55µM, BAZ2B inh 50.1µM, JMJD2A Tudor 25.1µM, HP1b chromo inh inconclusive
O=C(Nc1ccccc1C(F)(F)F)c1cccn(Cc2ccccc2)c1=O	none (no result: CtBP-E1A blk, Six1-Eya2 blk)
CCOc1ccc2nc(N=Nc3c(O)[nH]c(=O)[nH]c3=O)sc2c1	BAZ2B inh 45µM (no result: G9a inh)
O=C(NCNC(=O)N[C@H]1C(=O)NC(=O)N1CO)N[C@H]1C(=O)NC(=O)N1CO	none (no result: CtBP-E1A blk, BAZ2B inh, JMJD2A Tudor, HP1b chromo inh, Six1-Eya2 blk)
Cc1ccc(Cl)cc1N1CCN(C(=O)c2cn(CC(C)C)c(=O)c3c2c2ccccc2n3C)CC1	G9a inh inconclusive, BAZ2B inh inconclusive (no result: CtBP-E1A blk, Six1-Eya2 blk)
O=c1c2ccccc2nc2n1CCS2(=O)=O	G9a inh inconclusive
CC1CCN(CC#CCOc2ccc(Cl)cc2)CC1	BAZ2B inh 50µM, JMJD2A Tudor 35µM, HP1b chromo inh inconclusive
C=CC[C@]1(O)CCC2C3CCC4=CCCCC4C3CCC21C (stereo partly drawn)	none (no result: CtBP-E1A blk, BAZ2B inh, JMJD2A Tudor, HP1b chromo inh, Six1-Eya2 blk)
COc1ccc(/C=C2/C(=O)NC(=O)N(c3ccccc3)C2=O)cc1CN1C(=O)c2ccccc2C1=O	BAZ2B inh inconclusive
Nc1nc(N)nc(NC2CC2)n1	none (no result: CtBP-E1A blk, BAZ2B inh, JMJD2A Tudor, HP1b chromo inh, Six1-Eya2 blk)
CN1CCc2cc3c(cc2[C@@H]1[C@@H]1OC(=O)c2c1ccc1c2OCO1)OCO3	none (no result: CtBP-E1A blk, BAZ2B inh, JMJD2A Tudor, HP1b chromo inh, Six1-Eya2 blk)
C=CCN1C(=O)/C(=C/c2ccc(N3CCOCC3)o2)C(=O)NC1=S	G9a inh inconclusive, BAZ2B inh inconclusive
c1ccc2c(c1)CSc1ccccc1C2C1=NCCN1 (stereo not drawn)	none
Cc1ccc(/C=C2\C(=O)NC(=S)N(c3ccc(F)cc3)C2=O)o1	G9a inh 4µM, BAZ2B inh 56µM, JMJD2A Tudor 50µM (no result: CtBP-E1A blk)
NC(=S)c1cn(C2OC(CO)C(O)C2O)c2ncnc(N)c12 (stereo not drawn)	G9a inh 10µM (no result: CtBP-E1A blk)
Nc1ccc2c(c1)Cc1cc([N+](=O)[O-])ccc1-2	G9a inh 50µM
O=C(c1ccco1)N1CCN(C(=O)c2ccc(COc3ccc(Cl)cc3Cl)o2)CC1	JMJD2A Tudor 89.1µM (no result: G9a inh, BAZ2B inh)

Bioassay records: PubChem BioAssay, National Center for Advancing Translational Sciences (NCATS)
